The nature of this experiment: NCI Yeast Anticancer Drug Screen. Data for the rad18 strain (AID 177). Conditions: S. cerevisiae rad18 mutant growth inhibition, active compounds read high. The method, then: Growth inhibition of yeast strains with defined genetic alterations is measured as a screen for potential anti-cancer activity. Selected strains with alterations in DNA damage repair or cell cycle control were exposed to compounds and growth inhibition was measured relative to vehicle treated controls. The strain used in this assay is rad18

This is part of a sample that, as a whole, favours compounds with a hit. Of some 79,000 tested, about 15% had one in any assay. A number with no mark means an inactive call. Activity calls are given as the source filed them. No stated cut-off is given here; in the data, active means growth inhibition above about 70%; inactive means the rest.

For `O=C1C=CC(=O)N1c1ccc(Br)cc1Cl`, the growth inhibition by setting is: (at 1.2 µM) 85% (active); (at 3.7 µM) 99% (active); (at 11.0 µM) 99% (active); (at 33.0 µM) 93% (active); (at 100.0 µM) 99% (active).
`N=c1oc2ccccc2cc1-c1nc2ccccc2[nH]1`: the growth inhibition is, setting by setting: (at 1.2 µM) 2%; (at 3.7 µM) 5%; (at 11.0 µM) 14%; (at 33.0 µM) 27%; (at 100.0 µM) 71% (active).
In the case of `CCCCCC/C(C)=N/Nc1ccc([N+](=O)[O-])cc1[N+](=O)[O-]`, the growth inhibition reads like this: (at 1.2 µM) -8%; (at 3.7 µM) -9%; (at 11.0 µM) -8%; (at 33.0 µM) -1%; (at 100.0 µM) -36%.
Regarding `CN(NC(=O)/C(=C/C=C/c1ccccc1)NC(=O)c1ccccc1)C1=C(Cl)C(=O)[N+](c2ccccc2)=CC1`, the growth inhibition (at 1.2 µM) was 1%; the growth inhibition (at 3.7 µM) is 26%; the growth inhibition (at 11.0 µM) is 77% (active); the growth inhibition (at 33.0 µM) was 90% (active); the growth inhibition (at 100.0 µM) is 87% (active).
With `CC(=O)O/N=C/c1c2ccccc2cc2ccccc12`, the growth inhibition is 0% (at 1.2 µM); -1% (at 3.7 µM); 11% (at 11.0 µM); 54% (at 33.0 µM); 83% (active) (at 100.0 µM).
For `O=S(=O)(Oc1c(Cl)cc(Cl)cc1Cl)c1ccccc1`, in that order: -3%, 4%, 12%, 19% and 30%.
Taken in the same sequence, the figures for `CC(C)c1ccc(C2NC(=S)NC3=C2c2ccccc2C3=O)cc1` (stereo not given) were 2%, 8%, 10%, 13% and 38%.
For `Nc1ccc2cc(Br)c3ccccc3c2c1`, in that order: -3%, -2%, -4%, -1% and -5%.

(Values after PubChem BioAssay (NCI).)
